Assay outcomes: PubChem, National Center for Advancing Translational Sciences (NCATS)
15-hLO inh: blocks human 15-lipoxygenase activity; P16050; purified 15hLO-1, xylenol orange hydroperoxide absorbance; Potency, µM (series often up to 57.1 µM), for inactives: at the highest dose activity change, negative = inhibition, usual class: inhibitors; 1.4% of 74,000 active; AID 887; also: potency is read from the fitted curve at half-maximal effect; % is scaled to controls: 0 for no effect and ±100 for the full control effect; nearly all actives have a fitted effect of over 55% in size
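Purified human 15hLO-1 (40 nM final) in 25 mM Hepes pH 7.5, 0.01% Triton X-100 was preincubated with compound 15 min at room temperature, then reacted 6 min with 50 uM arachidonic acid; hydroperoxide detected by Fe-XO, 573/405 nm absorbance ratio.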
GBA mod: modulators of human glucocerebrosidase. P04062. purified enzyme, resorufin glucoside fluorescence (screen aimed at inhibitors), 20 min. Potency, µM. 1.1% of 48,000 active; in the data active = potency below about 15 µM; inconclusive = mostly about 16 µM to 33 µM;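 also: potency is read from the fitted curve at half-maximal effect; the screen sought inhibitors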
Target sequence (P04062 whole entry, looked up): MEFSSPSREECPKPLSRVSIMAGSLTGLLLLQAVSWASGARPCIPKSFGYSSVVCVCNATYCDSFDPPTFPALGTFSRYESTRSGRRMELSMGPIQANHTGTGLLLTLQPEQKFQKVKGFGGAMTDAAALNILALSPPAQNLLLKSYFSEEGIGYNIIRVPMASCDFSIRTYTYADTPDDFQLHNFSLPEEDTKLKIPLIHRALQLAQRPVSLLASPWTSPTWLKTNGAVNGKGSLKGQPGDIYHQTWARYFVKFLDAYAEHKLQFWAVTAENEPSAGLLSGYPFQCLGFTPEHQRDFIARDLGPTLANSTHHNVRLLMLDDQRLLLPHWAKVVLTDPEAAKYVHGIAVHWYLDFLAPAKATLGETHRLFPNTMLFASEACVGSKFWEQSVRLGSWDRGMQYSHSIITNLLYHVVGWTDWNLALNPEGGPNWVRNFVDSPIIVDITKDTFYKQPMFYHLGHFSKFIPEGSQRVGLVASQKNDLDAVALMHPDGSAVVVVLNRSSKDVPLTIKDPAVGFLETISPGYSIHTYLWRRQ
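Normal human glucocerebrosidase (0.2 nM final) was assayed with resorufin β-D-glucopyranoside (30 uM final) in 50mM citric acid/KH2PO4, 10mM sodium taurocholate, 0.01% tween-20, pH 5.9. Compounds were titrated; fluorescence (Ex 548, Em 600) read after 20 min at RT.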
Hsp90 Hop PPI: changes Hsp90-Hop TPR2A binding signal, up or down | 0.44% of 71,000 active | AlphaScreen TPR2A-His6 binding biotin-Hsp90 C-terminal peptide | Potency, µM (doses to about 57 µM), inactives show at the highest dose activity change, negative = inhibition | AID 595; active = well fitted curve in either direction with a large enough effect; inconclusive = small, poorly fitted or top-dose-only effect, or another doubt; also: potency is read from the fitted curve at half-maximal effect; % is scaled to controls: 0 for no effect and ±100 for the full control effect
USP2a inh: inhibitors of human ubiquitin-specific protease USP2a; O75604; USP2a enzymatic assay, qHTS inhibition; Potency, µM (doses to about 38.3 µM), inactives show at the highest dose activity change, negative = inhibition, usual class: inhibitors; 0.1% of 60,000 active; AID 927; also: potency is read from the fitted curve at half-maximal effect; nearly all actives have a fitted effect of over 60% in size
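20 nM USP2 core + cpd, 30 min RT; add 20 nM Ub-PLA2/20 uM NBD C6-HPC; read Ex460/Em535 at 0 h and 2.5 h. Normalized to NEM; qHTS curve fit/classification.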
PK Bst: alters activity of Bacillus stearothermophilus pyruvate kinase; 1.2% of 51,000 active; purified pyruvate kinase, luminescence ATP production; ribose 5-phosphate activator present at AC10; Potency, µM; AID 361; in the data active = potency below about 11 µM; inconclusive = mostly about 12 µM to 25 µM;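 the screen sought inhibitors and activators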;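 also: potency is read from the fitted curve at half-maximal effect; scaled between full activation by ribose 5 phosphate and full inhibition by luteolin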
Tau fil binding: binders of human tau filaments. P10636. recombinant tau filaments, thioflavin S fluorescence, 15 h; filaments grown with octadecylsulfate alongside compound. Potency, µM (top dose mostly 57.1 µM), for the others: at the top dose activity change, negative = inhibition. 2% of 71,000 active;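 also: potency is read from the fitted curve at half-maximal effect; % is scaled to controls: 0 for no effect and ±100 for the full control effect; actives lower thioflavin S fluorescence by blocking filaments or displacing dye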
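His-tagged recombinant human tau (exons 2, 3, 10; 1 uM final) fibrillized with 30 uM sodium octadecylsulfate, 15 h at 37 C, in pH 7.4 HEPES buffer with 10 uM thioflavine S and 5 mM DTT. Reduced ThS fluorescence (450/510 nm) marks activity.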
Tau ThS bind: displaces Thioflavin S from human tau filaments | recombinant tau filaments, Thioflavin S fluorescence displacement | shares compounds with Tau fil binding | Potency, µM | 40% of 60 active; calls by dose curve
aSyn ThS bind: displaces Thioflavin S from alpha-synuclein fibrils | shares compounds with Tau fil binding | recombinant alpha-synuclein fibrils, ThS fluorescence displacement | Potency, µM | AID 937 | 40% of 60 active; calls by dose curve
Abeta ThS bind: displaces Thioflavin S from Abeta1-42 fibrils. 50% of 60 active. shares compounds with Tau fil binding. Potency, µM. AID 956. Abeta1-42 fibrillization, thioflavin S fluorescence, overnight 37 C; calls by dose curve
Active calls of the source: *; i = inactive; ? = inconclusive; nt = not tested or not shown; [ ] = dose if it differs, or a comment. In the library only some 4.6% were active in any assay of this set; here they are far more common. Unless noted, calls follow the shape of the dose curve; as a rule, active = well fitted curve in the direction sought with a large enough effect; inconclusive = small, poorly fitted or top-dose-only effect, or another doubt; inactive = no such curve, though single readings can be large; an effect the other way counts as inactive or inconclusive.

SMILES	15-hLO inh	GBA mod	Hsp90 Hop PPI	USP2a inh	PK Bst	Tau fil binding	Tau ThS bind	aSyn ThS bind	Abeta ThS bind
c1ccc(-c2ccc(-c3nc(-c4ccccn4)no3)cc2)cc1	4.4%	nt	8.6%	nt	nt	203.8%	nt	nt	nt
O=C(NC1CCCCCC1)C1CCCN(S(=O)(=O)c2cnc[nH]2)C1 (stereo unspecified)	5.3%	nt	-3.1%	nt	nt	-0.1%	nt	nt	nt
CCOC(=O)C1CCN(S(=O)(=O)c2cccc3nonc23)CC1	-20.4%	>76.9	-0.8%	3.1%	>57	-11.1%	i	i	i
Cc1ccc(C(=O)O)cc1[N+](=O)[O-]	0.9%	nt	-3.3%	nt	nt	3.4%	nt	nt	nt
CCCCOc1ccc(C(=O)Nc2ccc(N3CCN(C)CC3)cc2)cc1	7.3%	>76.9	0.2%	19.7%	>57	1µM*	?	i	i
CN1CCN(c2nc3c(c(=O)n(C)c(=O)n3C)n2CC(N)=O)CC1	0.4%	>76.9	-3.1%	-11.1%	>57	-4.1%	nt	nt	nt
CN(C)c1ccc(NC(=S)c2ccccn2)cc1	3.2%	nt	?	-9.6%	nt	5.01µM*	7.11µM*	8.88µM*	6.24µM*
CCOC(=O)N1CCc2c(sc3c2C(=O)NC(c2ccc(-c4ccc(Cl)cc4)o2)N3)C1 (stereo unspecified)	-2.4%	nt	0.5%	0.6%	>57	0.631µM*	i	i	i
NC(N)=NCCCC(=O)O	1.5%[11.4 µM]	nt	-6.4%[11 µM]	nt	nt	11.0%[11.4 µM]	nt	nt	nt
CC(=O)N1CCc2cc(Br)cc(S(=O)(=O)NCCCN3CCCC(C)C3)c21 (stereo unspecified)	4.9%	>76.9	-2.8%	-1.2%	>57	-7.8%	nt	nt	nt
N=C(N)c1ccc(N=Nc2c(O)ccc3c2[nH]c2ccccc23)cc1	49.3%[11.4 µM]	nt	?	nt	nt	1µM*	0.81µM*	2.62µM*	1.03µM*
O=C(NCCN1CCOCC1)C1CC(=O)N(c2ccc(F)c(Cl)c2)C1 (stereo unspecified)	13.4%	>15.4	0.8%	-6.5%	>57	8.1%	nt	nt	nt
CCOC(=O)CCc1cccc2c1CCC2=O	4.1%	>76.9	1.0%	7.4%	>57	-26.7%	nt	nt	nt
O=c1c(-c2cc(F)cc(F)c2)nc2cncnc2n1Cc1ccc(F)cc1	7.94µM*	nt	-11.4%	69.4%	nt	?	nt	nt	nt
COc1cc(O)c(C(=O)/C=C/c2ccc(O)c(OC)c2)c(OC)c1	-40.1%	nt	nt	13.5%	nt	nt	nt	nt	nt
O=C(c1nc2nc(-c3ccc(Cl)cc3)cc(C(F)(F)F)n2n1)N1CCOCC1	8.8%	>76.9	-3.4%	15.4%	nt	?	nt	nt	nt
CCC(OC(=O)c1cccs1)C(=O)NCc1ccc2c(c1)OCO2 (stereo unspecified)	7.4%	>76.9	-0.3%	34.4%	>57	-4.8%	nt	nt	nt
CC(=O)OCCNc1cc(N2CCN(C)CC2)c2noc3c2c1C(=O)c1ccccc1-3	-11.7%	nt	?	nt	nt	3.16µM*	2.98µM*	2.67µM*	1.3µM*
CN(C)c1ccc(/C=C2/C(=O)Nc3ccccc32)cc1	-9.2%	nt	?	-9.6%	nt	1µM*	0.99µM*	1.38µM*	0.67µM*
COc1cc2cc(C(c3nnnn3C(C)(C)C)N3CCc4ccccc43)c(=O)[nH]c2cc1OC (stereo unspecified)	-14.8%	>76.9	-7.2%	32.8%	>57	8.3%	nt	nt	nt
CN(C)c1ncc2nc(CCc3ccccc3)c(=O)n(Cc3cccs3)c2n1	?	nt	25.1µM*	69.0%	nt	45.9%	nt	nt	nt
O=c1c(-c2ccc(Cl)cc2)nc2cncnc2n1Cc1ccccc1	-16.6%	nt	-7.2%	106.8%	nt	?	nt	nt	nt
CN1c2cccc3cccc(c23)N(C)C1(C)C	-12.3%	>76.9	-20.3%	3.9%	nt	-80.8%	i	?	?
FC(F)(F)c1ccccc1-c1cncnc1NCc1ccccc1	?	nt	1.3%	37.2%	nt	6.7%	nt	nt	nt
COc1cccc2c1C(=N)c1c(O)c3c(c(O)c1C2=O)C[C@](O)(C(C)=O)C[C@@H]3O[C@H]1C[C@H](N)[C@@H](O)[C@H](C)O1	12.0%[11.4 µM]	nt	-27.5%[11 µM]	nt	nt	1.26µM*	1.82µM*	1.95µM*	0.68µM*
N#CC(C(=O)NCCc1ccccc1)c1nc2ccccc2nc1N1CCCCC1 (stereo unspecified)	-8.5%	>76.9	?	8.3%	>57	-5.4%	?	?	?
C=CCn1c(SCCCC)nc(O)cc1=O	-1.0%	nt	-5.9%[2.3 µM]	nt	nt	3.3%	nt	nt	nt
Cc1ccccc1NC(=O)NCCCN1CCN(C2CCCCC2)CC1	17.0%	>76.9	-2.8%	-5.7%	>57	11.4%	nt	nt	nt
Cc1cc(C(=O)Nc2ccc(N3CCOCC3)cc2)c2ccccc2n1	2.0%	>76.9	-11.8%	13.0%	>57	7.94µM*	i	i	i
